High-throughput results from PubChem BioAssay.
Pf growth 96h – P. falciparum growth inhibition at 96 hour, primary screen for plastid delayed-death inhibitors; P. falciparum luciferase reporter growth, 96 h; Potency, µM (highest dose often 28.7 µM), inactives show top-dose activity change, negative = inhibition, hits mostly inhibitors; 6.9% of 320,000 active; AID 504834
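P. falciparum expressing integrated firefly luciferase grown in erythrocytes (2% hematocrit, 0.05% parasitemia final) with compounds for 96 hours at 37 C, 5% CO2. Growth inhibition read as loss of luminescence after adding luciferase detection reagent.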
AMA1-RON2 inh – AMA1-RON2 (P. falciparum) interaction inhibition. AlphaScreen AMA1-biotinylated RON2 peptide binding. Potency, µM (highest dose often 58.2 µM), without a hit: at the top dose activity change, negative = inhibition, most hits filed as inhibitors. 0.2% of 360,000 active;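 further: 0% = vehicle wells and -100% = peptide control; nearly all actives have a fitted effect of over 45% in size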
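AMA1 (3D7) with his tag at 25 nM final met compounds first, then biotinylated RON2 peptide at 25 nM; detection used donor plus acceptor beads, 10 µg/mL apiece, read by AlphaScreen after 30 min at room temperature.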
VACV Venus inh – vaccinia inhibition (Venus reporter); AID 720580; Potency, µM (highest dose often 36.5 µM), without a hit: top-dose activity change, negative = inhibition, hits mostly inhibitors; 0.46% of 330,000 active; Vaccinia virus Venus reporter expression, fluorescence; calls by dose curve; tested in A549 cells; further: nearly all actives have a fitted effect of over 30% in size
VACV mCherry inh – vaccinia inhibition (mCherry reporter) | Vaccinia virus mCherry reporter infection, fluorescence | Potency, µM (highest dose often 36.5 µM), without a hit: top-dose activity change, negative = inhibition, most hits filed as inhibitors | 0.63% of 310,000 active; calls by dose curve; tested in A549 cells; further: nearly all actives have a fitted effect of over 35% in size
Pf growth 48h – inhibits P. falciparum growth in the first generation, 48 h; P. falciparum luciferase growth in erythrocytes, 48 h; Potency, µM (highest dose often 28.7 µM), without a hit: top-dose activity change, negative = inhibition, hits mostly inhibitors; 5.9% of 310,000 active
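In quantitative HTS format, infected erythrocytes bearing luciferase-reporter parasites were treated for a single generation at 37 C. Luminescence after adding detection reagent served as the growth measure.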
* hit, by the source's call; i = inactive; ? = inconclusive; · = not tested or not shown. This is a sample that favours compounds with a hit; in the whole collection about 8.7% have one here. Unless noted, the call rests on the fitted dose curve; in most records, active means well fitted curve in the direction sought with a large enough effect; inconclusive means small, poorly fitted or top-dose-only effect, or another doubt; inactive means no such curve, though single readings can be large; an effect the other way counts as inactive or inconclusive. Unless noted, on the % scale 0 is the no-effect control and ±100 the full control effect; potency means the concentration at half of the fitted maximal effect.

SMILES | Pf growth 96h | AMA1-RON2 inh | VACV Venus inh | VACV mCherry inh | Pf growth 48h
O=C(c1ccccc1)C1CCCN(Cc2nc(-c3cnccn3)no2)C1 (stereo not drawn) | 5.2µM* | 9% | -14% | -7% | -12%
Cc1ccccc1C(=O)Nc1nnc2n1CCS2 | · | · | 0% | 8% | ·
O=C1c2cccc3cccc(c23)C(=O)N1CC1CCN(CC(O)COCc2ccc3c(c2)OCO3)CC1 (stereo not drawn) | ? | 5% | -17% | -5% | 9.3µM*
Cc1nn(CC(=O)NCCc2ccccc2Cl)c(=O)c2nn(-c3ccccc3)c(C)c12 | · | · | -19% | -19% | ·
CS(=O)(=O)Nc1ccc(C(=O)Nc2ccccc2-c2ccccc2)cc1 | 12µM* | -19% | · | · | ?
O=C1CN(C(=O)CSc2nc3cc(Cl)ccc3c(=O)n2Cc2ccccc2)c2ccccc2N1 | ? | 51% | -15% | i | 3.3µM*
CCc1ccc2oc(C(=O)Nc3cccc(C(F)(F)F)c3)cc(=O)c2c1 | · | · | -7% | -6% | ·
Cc1nn(CCCC(=O)NCCc2ccccc2)c(=O)c2nn(-c3ccccc3)c(C)c12 | ? | -7% | · | · | -19%
COc1ccc(OC)c(CN2CCN(C(=O)c3cc4ccccc4cc3O)CC2)c1 | 2.3µM* | ? | -19% | i | 4.7µM*
CCCn1c(=N)n(CC(O)COc2cccc(C)c2)c2ccccc21 (stereo not drawn) | 129% | -9% | · | · | 10µM*
